A selection: hits, their analogues and other compounds. The true share with any hit is near 7.3%.
HCMV antiviral: human cytomegalovirus inhibition; HFF cells, HCMV-luciferase reporter, 72 h; active compounds read low; activity change, negative = inhibition, % at 57.5 µM; actives 4.5% (n = 410,000); AID 1259415; in the data active = activity change below about -60%; inconclusive = no clear call, values can overlap the other calls; inactive = above about -39%
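Screen run at 2 compound doses on HFFs infected with reporter HCMV, MOI 1 PFU/cell. Luciferase activity from cell lysates at 72 h post infection gave inhibition relative to buffer-only and Salinomycin wells.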
AmpC no deterg: inhibitors of E. coli AmpC beta-lactamase without detergent; P00811; AmpC nitrocefin hydrolysis, absorbance 480 nm, 0.0001% Triton; Potency, µM (highest dose often 57.1 µM), usual class: inhibitors; actives 0.52% (n = 330,000); AID 485341; note: nearly all actives have a fitted effect of over 20% in size
Target sequence (P00811 whole entry, looked up): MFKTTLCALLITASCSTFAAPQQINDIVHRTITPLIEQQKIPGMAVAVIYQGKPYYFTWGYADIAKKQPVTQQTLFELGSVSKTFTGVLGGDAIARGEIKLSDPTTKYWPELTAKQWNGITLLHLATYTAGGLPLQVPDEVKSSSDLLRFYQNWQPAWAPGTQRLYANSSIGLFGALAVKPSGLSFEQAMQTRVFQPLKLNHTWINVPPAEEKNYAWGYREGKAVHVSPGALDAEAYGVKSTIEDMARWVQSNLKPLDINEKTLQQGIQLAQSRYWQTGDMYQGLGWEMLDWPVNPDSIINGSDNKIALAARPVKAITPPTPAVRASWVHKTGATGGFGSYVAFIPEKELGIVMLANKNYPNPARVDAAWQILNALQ
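20 mM phosphate pH 7.0 + 0.01% (detergent screen) or 0.0001% Triton X-100; 5.3 nM AmpC reagent; cpd preinc 15 min RT; nitrocefin (800 uM stock) to start; A480 q20 s × 4 min; Activity was normalised to no-enzyme and no-compound control wells.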
HCV inh: HCV inhibition; Huh7.5.1 HCVcc-Cre infection, luciferase reporter, 44 h; Potency, µM (series often up to 41.8 µM), usual class: inhibitors; actives 3.4% (n = 340,000)
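Infectious HCVcc-Cre (~0.5 moi) was added to cells just after compound, with cells seeded 4 h earlier at 1,000 per well. Luciferase activity after 44 h culture reported infection; substrate was incubated 15 min at room temperature before reading.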
FMDV antiviral: antivirals against foot and mouth disease virus; FMDV antiviral cell-based qHTS; Potency, µM (highest dose often 57.9 µM), usual class: inhibitors; actives 1.2% (n = 410,000); AID 1159524; calls by dose curve; tested in HEK293T cells; note: read-out not given here; nearly all actives have a fitted effect of over 45% in size
AmpC inh detg: inhibitors of E. coli AmpC beta-lactamase with detergent | actives 0.041% (n = 370,000) | AID 485294 | P00811 | Potency, µM (titrated, usually from 114 µM), most hits filed as inhibitors | AmpC hydrolysis of nitrocefin, absorbance 480 nm, 0.01% Triton; note: nearly all actives have a fitted effect of over 25% in size
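20 mM phosphate pH 7.0 + 0.01% (detergent screen) or 0.0001% Triton X-100; 5.3 nM AmpC reagent; cpd preinc 15 min RT; nitrocefin (800 uM stock) to start; A480 q20 s × 4 min; Activity was normalised to no-enzyme and no-compound control wells.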
Numbers stand for hits; [ ] = dose if it differs, or a comment. Unless noted, calls come from the whole dose curve; as a rule, active = well fitted curve in the direction sought with a large enough effect; inconclusive = small, poorly fitted or top-dose-only effect, or another doubt; inactive = no such curve, though single readings can be large; an effect the other way counts as inactive or inconclusive.

What do the screens show for `O=C1C(=O)N(C2CCS(=O)(=O)C2)C(c2cccc(O)c2)/C1=C(/O)c1ccc(Cl)cc1` (centres undefined)?
HCMV antiviral: inconclusive; AmpC no deterg: inactive; HCV inh: inactive; FMDV antiviral: inactive; AmpC inh detg: inactive

What do the screens show for `Cc1ccc(S(=O)(=O)N(CC(=O)Nc2ccc(Cl)c([N+](=O)[O-])c2)C2CCCCC2)cc1`?
HCMV antiviral: -77; AmpC no deterg: inactive; HCV inh: inconclusive; FMDV antiviral: inactive; AmpC inh detg: inactive

What do the screens show for `Cn1nnnc1SCCNC(=O)C1CCC(=O)N(Cc2ccc(Cl)cc2)C1` (centres undefined)?
HCMV antiviral: inactive; AmpC no deterg: inactive; FMDV antiviral: inactive; AmpC inh detg: inactive

Results for O=C(Nn1cnnc1)c1ccc(Cl)cc1 ?
HCMV antiviral: inactive; AmpC no deterg: inactive; HCV inh: inactive; FMDV antiviral: inactive; AmpC inh detg: inconclusive

How did CCc1sc(C(C2C(=O)CC(C)(C)CC2=O)C2C(=O)CC(C)(C)CC2=O)cc1[N+](=O)[O-] do in these assays?
HCMV antiviral: inactive; AmpC no deterg: inactive; HCV inh: inactive; FMDV antiviral: 7.94µM; AmpC inh detg: inactive

How did CCNc1ccc(S(=O)(=O)N2CCCCC2)cn1 do in these assays?
HCMV antiviral: inactive; AmpC no deterg: inactive; HCV inh: inactive; FMDV antiviral: inactive; AmpC inh detg: inconclusive

How did CC(=O)Nc1cccc(NC(=O)CS(=O)(=O)c2cn(CC(=O)N3CCCC3)c3ccccc23)c1 do in these assays?
HCMV antiviral: inactive; AmpC no deterg: inactive; HCV inh: inactive; FMDV antiviral: inactive; AmpC inh detg: inconclusive

How did CCCCCCCCNC(C)C(O)c1ccc(SC(C)C)cc1 (centres undefined) do in these assays?
HCMV antiviral: -82; AmpC no deterg: inactive; HCV inh: inactive[8.37 µM]; FMDV antiviral: inconclusive; AmpC inh detg: inactive

How did O=c1[nH]c(CN2CCN(c3ncccn3)CC2)nc2c(Br)cc(Br)cc12 do in these assays?
HCMV antiviral: inactive; AmpC no deterg: inactive; HCV inh: inactive; FMDV antiviral: inactive; AmpC inh detg: inconclusive

Results for CC1(C)C(=O)Nc2ccccc2N1C(=O)COC(=O)c1cccc(O)c1 ?
HCMV antiviral: inactive; AmpC no deterg: inactive; HCV inh: inactive; FMDV antiviral: inconclusive

What do the screens show for `Cc1ccc(CSc2ccc3nnc(-c4cccnc4)n3n2)cc1`?
HCMV antiviral: inactive; AmpC no deterg: inactive; HCV inh: inactive; FMDV antiviral: inconclusive; AmpC inh detg: inactive

What do the screens show for `COc1ccccc1NC(=O)COc1ccc(/C=N/NC(=O)CSCc2ccc(Cl)cc2)cc1`?
HCMV antiviral: inactive; AmpC no deterg: inactive; HCV inh: inconclusive; FMDV antiviral: 18µM; AmpC inh detg: inconclusive

What do the screens show for `Cc1nn(CC(=O)OCC(=O)c2ccccc2)c(C)c1[N+](=O)[O-]`?
HCMV antiviral: inactive; AmpC no deterg: inactive; HCV inh: inactive; FMDV antiviral: inactive

Results for N#Cc1c(NC(=O)c2ccc(Cn3cc(Br)cn3)o2)sc2c1CCCCC2 ?
HCMV antiviral: inactive; AmpC no deterg: inactive; HCV inh: inconclusive; FMDV antiviral: inactive; AmpC inh detg: inconclusive

Results for CCn1cc(CN2CCOc3ccc(C(O)C4CCCCC4)cc3C2)c(C)n1 (centres undefined) ?
FMDV antiviral: inactive

How did CS(=O)(=O)N1CCC[C@@]2(CCN(C(=O)Nc3cccc(F)c3)C2)C1 do in these assays?
FMDV antiviral: inactive

Results for Cc1ccc(S(=O)(=O)N2[C@@H](Cc3ccccc3)CO[C@H]2CC(=O)c2ccccc2)cc1 ?
HCMV antiviral: -69; FMDV antiviral: inactive

Results for Cc1ccc2c(C)c(C(=O)Nc3ccc(S(=O)(=O)Nc4onc(C)c4C)cc3)oc2c1 ?
HCMV antiviral: inactive; AmpC no deterg: inactive; HCV inh: 0.5µM; FMDV antiviral: inactive; AmpC inh detg: inactive

How did O=C(CCSc1nc(-c2ccco2)cc(C(F)(F)F)n1)Nc1cccc(O)c1 do in these assays?
HCMV antiviral: inactive; FMDV antiviral: inconclusive; AmpC inh detg: inactive

Results for O=C(/C=C/c1ccccc1)c1c(O)n(CCc2ccccc2)c(=O)[nH]c1=O ?
HCMV antiviral: inactive; AmpC no deterg: inactive; HCV inh: inactive; FMDV antiviral: 13µM; AmpC inh detg: inactive

Results for COc1ccc(/C=C2\SC(=S)N(CCC(=O)NCCCn3ccnc3)C2=O)cc1 ?
HCMV antiviral: inactive; AmpC no deterg: inactive; HCV inh: inactive; FMDV antiviral: inactive; AmpC inh detg: inactive

What do the screens show for `CCn1nc(NC(C)=O)c2cc3cccc(C)c3nc21`?
HCMV antiviral: inactive; AmpC no deterg: inactive; HCV inh: inconclusive; FMDV antiviral: inactive; AmpC inh detg: inconclusive

How did COc1ccc(-c2oc3ccc(N4CCOCC4)cc3c2C#CC2(O)CCCCC2)cc1 do in these assays?
HCMV antiviral: inactive; HCV inh: 10µM; FMDV antiviral: inactive

How did Clc1cccc(N2CCN(c3ncnc4c3nc3n4CCCCC3)CC2)c1 do in these assays?
HCMV antiviral: -73; FMDV antiviral: 11µM; AmpC inh detg: inactive

What do the screens show for `COC(=O)c1cc2c(s1)-c1cc(F)ccc1OC2`?
HCMV antiviral: -66; AmpC no deterg: inactive; HCV inh: inactive; FMDV antiviral: inactive; AmpC inh detg: inactive

What do the screens show for `CCOc1cc(NC(=S)NCC2CCCO2)c(OCC)cc1NC(=O)c1cccc(C)c1` (centres undefined)?
HCMV antiviral: inactive; AmpC no deterg: inactive; HCV inh: inconclusive; FMDV antiviral: 3.2µM; AmpC inh detg: inactive

What do the screens show for `Cc1ccc(NC(=O)CCOc2ccccc2C)cc1C`?
HCMV antiviral: inactive; AmpC no deterg: inactive; HCV inh: inactive; FMDV antiviral: inactive; AmpC inh detg: inconclusive

Results for COc1ccc(OC)c(CNC(=O)c2cc3c(-c4ccc(OC)c(OC)c4)nn(C)c3s2)c1 ?
HCMV antiviral: inactive; FMDV antiviral: inactive; AmpC inh detg: inactive

How did CC1CCc2nc(NC(=O)C3CC3)sc2C1 (centres undefined) do in these assays?
HCMV antiviral: inactive; AmpC no deterg: inactive; HCV inh: inactive; FMDV antiviral: inactive; AmpC inh detg: inactive

What do the screens show for `COc1ccc(S(=O)(=O)N2CCCCC2)cc1NC(=O)C1CC1C` (centres undefined)?
HCMV antiviral: inconclusive; AmpC no deterg: inactive; HCV inh: inactive; FMDV antiviral: inactive; AmpC inh detg: inactive

How did Cc1cccc(NC(=O)c2c(NC(=O)C(F)(F)F)sc3c2CCCCC3)c1 do in these assays?
HCMV antiviral: -100.1; FMDV antiviral: inconclusive; AmpC inh detg: inactive

How did COc1ccc(CCNC(=O)CCSc2nc(-c3ccco3)cc(C(F)(F)F)n2)cc1OC do in these assays?
HCMV antiviral: inactive; AmpC no deterg: inactive; HCV inh: 5.6µM; FMDV antiviral: inactive; AmpC inh detg: inactive

What do the screens show for `CCc1nc2ccc(C(=O)NCCc3ccc(OC)c(OC)c3)cc2nc1CC`?
HCMV antiviral: inactive; AmpC no deterg: inactive; HCV inh: inconclusive; FMDV antiviral: inconclusive; AmpC inh detg: inactive

How did CCOC(=O)c1c(-c2ccc(C)cc2)csc1NC(=O)C1CCCO1 (centres undefined) do in these assays?
HCMV antiviral: inactive; AmpC no deterg: inactive; HCV inh: 11µM; FMDV antiviral: inconclusive; AmpC inh detg: inactive

High-throughput results deposited in PubChem BioAssay by National Center for Advancing Translational Sciences (NCATS).
